The source made the active and inactive calls.
Legend:
[1] = tested on: XIP peptide (Xip251-270) binding; test: small-molecule binders of XIP peptide, primary screen, biochemical, small-molecule microarray, fluorescence 635/667 nm, 0.1 µg/mL protein (AID 1182); conditions: fluorescent protein binding, 635 nm, higher = more signal, called active from +8 up or from −8 down
XIP peptide (Xip251-270) = test: small-molecule binders of XIP peptide, primary screen, biochemical, small-molecule microarray, fluorescence 635/667 nm, 0.5 µg/mL protein (AID 1183); conditions: small-molecule microarray binding, fluorescence 635 nm; higher = more signal
[2] = Plasmodium falciparum growth inhibition, primary screen, strain 3D7, DAPI fluorescence, 100 nL (AID 1184);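 note: parasites grown inside human red blood cells in medium with human serum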; conditions: P. falciparum 3D7 growth, 3 d, higher = more signal
[3] = biological target: Homeobox protein Hox-A13 (Mus musculus) (UniProt Q62424); test: inhibitors of HoxA13-DNA binding, primary screen, biochemical, fluorescence polarization, labeled oligonucleotide (AID 1185); conditions: 15 min, higher = more signal, called active from +8 up or from −8 down
Sequence of Homeobox protein Hox-A13 (Mus musculus) (Q62424 whole entry, looked up): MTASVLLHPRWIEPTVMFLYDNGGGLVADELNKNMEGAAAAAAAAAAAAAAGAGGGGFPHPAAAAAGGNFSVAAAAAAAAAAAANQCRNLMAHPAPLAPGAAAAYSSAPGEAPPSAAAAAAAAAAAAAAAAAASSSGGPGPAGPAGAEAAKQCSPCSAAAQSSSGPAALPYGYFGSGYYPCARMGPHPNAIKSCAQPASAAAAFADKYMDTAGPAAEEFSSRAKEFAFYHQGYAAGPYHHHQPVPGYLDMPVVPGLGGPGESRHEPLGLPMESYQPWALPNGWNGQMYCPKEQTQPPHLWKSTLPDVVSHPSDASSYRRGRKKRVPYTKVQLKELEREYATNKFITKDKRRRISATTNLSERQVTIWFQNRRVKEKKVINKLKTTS

| SMILES | composite z-score [1] | composite z-score (XIP peptide (Xip251-270)) | z-score [2] | z-score [3] |
| --- | --- | --- | --- | --- |
| COc1ccc(O[C@H]2C=C[C@@H](c3ccccc3)O[C@@H]2CON=C(C)CCN2CCc3nc(-c4ccccc4)c(-c4ccccc4)cc3C2)cc1 | 0.276 (inactive) | 0.445 | -0.553 | -1.81 (inactive) |
| CCCNC(=O)OC[C@H]1O[C@H](CCON=C(C)CCN2CCCc3nc(C)c(C)cc32)C=C[C@@H]1Oc1ccc(OC)cc1 | -0.0364 (inactive) | 0.527 | -2.33 | -5.56 (inactive) |
| CCOC(=O)NN=C1C[C@@H](O)[C@@H](O)[C@@H]2[C@@H]3C(=O)N(c4cccc(Oc5ccccc5)c4)C(=O)[C@@H]3CC[C@H]12 | 0.389 (inactive) | 0.0776 | 0.275 | 1.22 (inactive) |
| COCCNC(=O)OCC1CCCC2(CC(OC(=O)NCc3ccc4c(c3)OCO4)CC(CCC(=O)N[C@@H](C)C(=O)OC)O2)O1 (stereo partly drawn) | 0.412 (inactive) | 0.623 | -2 | -6.4 (inactive) |
| O=c1n(-c2ccccc2)c(=O)n2n1CC[C@@H]1C(=NOCc3ccccc3)[C@H]3O[C@H]3[C@@H](O)[C@@H]12 | -0.368 (inactive) | -0.0725 | -0.557 | -4.06 (inactive) |
| CCOC(=O)C1=NO[C@]2(C=C(Br)C3(OCCCO3)[C@H]3O[C@H]32)C1 | -0.788 (inactive) | 0.857 | 0.99 | 0.136 (inactive) |
| CCCCc1nc2c(c3c1C[C@H](C)OC3)CN(CCOc1ccccc1)CC2 | 1.4 (inactive) | 0.566 | 0.964 | -4.81 (inactive) |
| CC(CCN1CCCCc2nc(C)c(C)cc21)=NOC[C@@H](C)[C@H](OCc1ccccc1)C(C)C | -0.494 (inactive) | -0.3 | 0.318 | -2.47 (inactive) |
| CCOC(=O)[C@H](CC(C)C)NC(=O)CCC1CC(OC(=O)NCc2ccc3c(c2)OCO3)CC2(CCCC(COC(=O)NCc3cccc(C(F)(F)F)c3)O2)O1 (stereo partly drawn) | 0.319 (inactive) | 0.348 | -2.06 | -1.71 (inactive) |
| COC(=O)CC=C[C@@H](C)[C@@H]1C=C[C@H](O)[C@@H](CO)O1 | 0.0118 (inactive) | -0.518 | 0.247 | -0.235 (inactive) |
| O=C1C[C@@H](O)[C@@H](O)[C@@H]2[C@@H]3C(=O)N(Cc4ccc5c(c4)OCO5)C(=O)[C@@H]3CC[C@H]12 | 0.245 (inactive) | 0.0056 | 1.57 | -0.523 (inactive) |
| CC(C)=CCCC(C)=CCON=C1C[C@@H](O)[C@@H](O)[C@@H]2[C@@H]3C(=O)N(Cc4ccccc4)C(=O)[C@@H]3CC[C@H]12 | -0.0515 (inactive) | 0.419 | -0.869 | -4.91 (inactive) |
| CON=Cc1ccc(C(=O)N2[C@H](c3ccc(C)cc3)[C@@H](C)CC[C@H]2C(=O)OC)cc1 | -0.288 (inactive) | 0.488 | -0.141 | -3.49 (inactive) |
| COC(=O)CC=C[C@@H](C)[C@@H](C=NO[C@H](C)c1cn([C@H](CO)Cc2ccccc2)nn1)NS(=O)(=O)c1ccc(C)cc1 | -0.418 (inactive) | 0.126 | 0.346 | -6.42 (inactive) |
| Cc1cc2c(nc1C)CCCN2CC(O)CN1CCCc2nc(C)c(C)cc21 | 0.6 (inactive) | -0.134 | -0.958 | -3.33 (inactive) |
| CCOC(=O)[C@H](Cc1ccccc1)NC(=O)CCC1CC(OC(=O)NCc2ccc3c(c2)OCO3)CC2(CCCC(COC(=O)NCCC(C)C)O2)O1 (stereo partly drawn) | 0.644 (inactive) | 0.18 | -1.2 | -6.91 (inactive) |
| COC(=O)CC=C[C@@H](C)[C@@H](C=NOCC[C@@H]1C=C[C@H](OC(C)=O)[C@@H](COC(C)=O)O1)OC | -0.198 (inactive) | 0.239 | 1.13 | -1.14 (inactive) |
| COC(=O)[C@H](C)NC(=O)CCC1CC(OC(=O)NCCc2ccc(F)cc2)CC2(CCCC(COC(=O)NCCC(C)C)O2)O1 (stereo partly drawn) | 0.162 (inactive) | 0.74 | -0.861 | -6.77 (inactive) |
| CO[C@H]1COC(=O)CC=C[C@H](C)[C@@H](OC)COC(=O)[C@@H](C)COC(=O)CC=C[C@@H]1C | -0.0653 (inactive) | -0.396 | -0.276 | -1.42 (inactive) |
| O=C1[C@H]2[C@H]3[C@H](O)[C@H](O)CC(=NOC[C@@H](O)COCc4ccco4)[C@H]3CC[C@H]2C(=O)N1Cc1ccccc1 | -0.227 (inactive) | 0.252 | 0.254 | -2.38 (inactive) |
| CCOC(=O)[C@H](Cc1ccccc1)NC(=O)CCC1CC(OC(=O)NCCc2ccc(F)cc2)CC2(CCCC(COC(=O)NCCc3ccc(Cl)cc3)O2)O1 (stereo partly drawn) | -0.345 (inactive) | 0.348 | -1.84 | -3.08 (inactive) |
| CCOC(=O)C1=NO[C@@]2(C=C(Br)C3(OCCCO3)[C@H]3O[C@H]32)C1 | 2.67 (inactive) | 0.512 | 0.522 | 0.14 (inactive) |

From PubChem BioAssay
